Source: PubChem BioAssay (NCATS)
Where “and” joins values, the source holds several entries; their conditions need not be identical. Equal values may be shown once. Records with an inconclusive call do not appear. Calls of active or inactive are those of the source. Unless noted, the call rests on the fitted dose curve; in most records, active means well fitted curve in the direction sought with a large enough effect; inconclusive means small, poorly fitted or top-dose-only effect, or another doubt; inactive means no such curve, though single readings can be large; an effect the other way counts as inactive or inconclusive.

Tests used:
[1] = target: Peroxisome proliferator-activated receptor alpha (Homo sapiens) (UniProt Q07869); test: qHTS assay for small molecule agonists of the peroxisome proliferator-activated receptor alpha (PPARalpha) signaling pathway (AID 651778); settings: PathHunter PPARalpha complementation, chemiluminescence, 6 h; max response: stronger effect = higher value; further: % of control where 0% means no effect
Chain of Peroxisome proliferator-activated receptor alpha (Homo sapiens) (Q07869 whole entry, looked up): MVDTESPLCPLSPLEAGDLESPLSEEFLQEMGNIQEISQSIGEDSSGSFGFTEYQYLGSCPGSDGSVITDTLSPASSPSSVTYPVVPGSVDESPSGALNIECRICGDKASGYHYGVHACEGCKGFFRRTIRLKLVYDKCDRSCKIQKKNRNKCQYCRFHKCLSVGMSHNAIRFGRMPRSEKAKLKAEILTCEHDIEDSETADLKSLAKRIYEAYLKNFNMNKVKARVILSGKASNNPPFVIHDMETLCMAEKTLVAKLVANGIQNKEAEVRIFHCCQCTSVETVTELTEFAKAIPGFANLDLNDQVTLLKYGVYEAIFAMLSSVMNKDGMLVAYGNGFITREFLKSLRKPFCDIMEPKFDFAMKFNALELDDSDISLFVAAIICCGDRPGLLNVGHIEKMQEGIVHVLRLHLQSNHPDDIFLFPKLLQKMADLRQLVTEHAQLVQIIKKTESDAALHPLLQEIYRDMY
Method in brief: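 Chemiluminescence from complemented enzyme reported PPARalpha activation in cells after 6 hr of compound treatment at 37 C. The detection reagent was incubated for 60 min at room temperature, and compounds were scored as agonists.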

[2] = qHTS for compounds that reverse cellular toxicity of Amyloid beta (A-beta) peptide in yeast: LOPAC Validation Assay (AID 720559);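 further: plate controls were DMSO for no effect and equimolar ferric chloride plus clioquinol rescue for full effect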
Method in brief: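 Yeast expressing toxic A-beta grown with pinned compounds at 30 C for 48 hr. Growth measured as absorbance at 600 nm; data normalized to DMSO and to an equimolar FeCl3/clioquinol mixture as positive control.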

[3] = qHTS for Activators of Parkin Expression: LOPAC Validation Assay (FLuc Reporter) (AID 720573;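 further: 0% = DMSO and 100% = positive control compounds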)
Method in brief: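 Neuronal cell line stably expressing FLuc/NLuc coincidence reporter under the Parkin promoter, 1,500 cells/well, dosed 24 h after seeding in 7-point series for 24 h at 37 C. FLuc luminescence read; normalized to DMSO and positive control (100%).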

[4] = qHTS assay for small molecule agonists of the antioxidant response element (ARE) signaling pathway measured by Nrf2-dependant transcriptional activity (AID 720636; active means well fitted curve in the direction sought with a large enough effect in the repeat runs; an effect the other way counts as inactive or inconclusive;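 further: HepG2 cells with an ARE-driven luciferase reporter; % of control where 0% means no effect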)
Method in brief: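 HepG2 ARE-luc reporter line, 1% dialyzed FBS; 6 hr attachment at 37 C, compound pinned in, 16 hr at 37 C/5% CO2; ONE-Glo, 30 min RT, luminescence read.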

[5] = qHTS assay for small molecule antagonists of the retinoid-related orphan receptor gamma (ROR-gamma) signaling pathway - cell viability counter screen (AID 720652; active means well fitted curve in the direction sought with a large enough effect in the repeat runs; an effect the other way counts as inactive or inconclusive;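 further: CHO reporter cells with doxycycline-induced ROR-gamma expression; series mostly up to about 92 µM; compound exposure lasted 16 hr before ATP read; on the % scale 0 is the no-effect control and ±100 the full control effect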)
Method in brief: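 CHO cells carrying TET-inducible ROR and RORE-luciferase reporter, plated 5 hr, then dosed with compound plus doxycycline. After 16 hr at 37 C, viability read as intracellular ATP by CellTiter-Glo luminescence.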

[6] = qHTS assay for small molecule agonists of the antioxidant response element (ARE) signaling pathway measured by Nrf2-dependant transcriptional activity - cell viability counter screen (AID 720653; active means well fitted curve in the direction sought with a large enough effect in the repeat runs; an effect the other way counts as inactive or inconclusive; further: on the % scale 0 is the no-effect control and ±100 the full control effect); settings: ARE-bla HepG2 viability, CellTiter-Glo ATP luminescence, 16 h; max response: stronger effect = lower value
Method in brief: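 Cytotoxicity counter screen: intracellular ATP quantified by CellTiter-Glo luminescence in the same ARE-bla HepG2 plates, after 16 h compound exposure and a 2 h beta-lactamase substrate step.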

[7] = target: T1, Hexokinase-4 (Homo sapiens) + Glucokinase regulatory protein (Homo sapiens) (UniProt P35557+Q14397); test: qHTS assay for inhibitors of recombinant human GCK-GKRP interaction: Diaphorase-coupled assay (AID 743205)
T1 sequence (P35557 whole entry, looked up): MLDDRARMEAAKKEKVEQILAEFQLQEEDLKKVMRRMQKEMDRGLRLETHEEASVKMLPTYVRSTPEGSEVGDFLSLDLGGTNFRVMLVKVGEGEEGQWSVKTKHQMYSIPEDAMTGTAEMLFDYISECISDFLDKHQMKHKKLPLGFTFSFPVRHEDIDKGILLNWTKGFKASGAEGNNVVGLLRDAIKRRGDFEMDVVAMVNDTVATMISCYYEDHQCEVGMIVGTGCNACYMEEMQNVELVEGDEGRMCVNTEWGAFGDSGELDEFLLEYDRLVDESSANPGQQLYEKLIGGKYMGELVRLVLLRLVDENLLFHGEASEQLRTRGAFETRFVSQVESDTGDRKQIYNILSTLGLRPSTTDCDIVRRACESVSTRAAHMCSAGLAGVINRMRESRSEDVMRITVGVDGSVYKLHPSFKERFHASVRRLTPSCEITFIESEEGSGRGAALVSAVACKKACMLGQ
T1 sequence (Q14397 whole entry, looked up): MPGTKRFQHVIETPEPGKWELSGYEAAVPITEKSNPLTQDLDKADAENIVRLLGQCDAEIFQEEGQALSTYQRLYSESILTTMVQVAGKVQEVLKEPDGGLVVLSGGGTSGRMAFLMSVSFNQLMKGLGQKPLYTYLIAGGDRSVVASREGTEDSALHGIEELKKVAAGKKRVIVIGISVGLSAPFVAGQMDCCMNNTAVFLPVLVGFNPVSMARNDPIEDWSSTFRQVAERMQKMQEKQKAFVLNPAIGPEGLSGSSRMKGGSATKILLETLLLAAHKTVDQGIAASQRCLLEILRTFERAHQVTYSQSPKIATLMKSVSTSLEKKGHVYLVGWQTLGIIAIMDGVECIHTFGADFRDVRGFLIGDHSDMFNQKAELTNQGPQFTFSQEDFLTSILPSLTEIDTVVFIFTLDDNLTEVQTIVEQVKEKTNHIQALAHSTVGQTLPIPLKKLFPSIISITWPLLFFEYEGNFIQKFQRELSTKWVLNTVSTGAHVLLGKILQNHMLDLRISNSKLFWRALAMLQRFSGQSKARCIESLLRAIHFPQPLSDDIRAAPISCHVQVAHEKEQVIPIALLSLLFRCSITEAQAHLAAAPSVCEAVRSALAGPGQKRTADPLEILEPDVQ
Method in brief: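 Compounds pre-incubated 20 min with substrate, then 10 nM GST-GCK with 10 nM FLAG-GKRP added. GCK activity coupled via G6PDH and diaphorase to resorufin (5 mM glucose, 0.4 mM ATP, 0.15 mM NADP+, pH 7.6), read kinetically over 30 minutes at Ex 525/Em 590 nm.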

[8] = target: T1, Hexokinase-4 (Homo sapiens) + Glucokinase regulatory protein (Homo sapiens); test: qHTS assay for inhibitors of recombinant human GCK-GKRP interaction: ADP-Glo assay (AID 743206);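 further: plate controls were DMSO plus enzyme for no effect and no enzyme for full effect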
Method in brief: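 GST-GCK and FLAG-GKRP (15 nM each in the dispensed mix, with 2 uM S6P) react with 0.4 mM ATP and 5 mM glucose (final) in Hepes pH 7.6 for 60 min at room temperature. ADP is measured by ADP-Glo luminescence.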

[9] = target: T1, Hexokinase-4 (Homo sapiens) + Glucokinase regulatory protein (Homo sapiens); test: qHTS assay for inhibitors of recombinant human GCK-GKRP interaction: HTRF assay (AID 743207);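 further: 0% = DMSO with GCK present and -100% = DMSO wells lacking GCK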
Method in brief: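 HTRF binding of 5 nM GST-GCK and 5 nM FLAG-GKRP with 2 uM S6P in pH 7.1 Hepes buffer (MgCl2, KCl, DTT, Tween 20, BSA). Anti-FLAG XL665 and anti-GST donor added, 60 min at room temperature; 665/615 nm read, normalized to with- and without-GCK controls.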

[10] = qHTS Assay for Identifying Gametocytocidal Compounds (AID 743244); further: potency means the concentration at half of the fitted maximal effect;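 on max response: on the % scale 0 is the no-effect control and ±100 the full control effect; actives lower the fluorescent signal which means gametocytes are killed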; settings: P. falciparum 3D7 stage III-V gametocytes, alamarBlue, 72 h; max response: stronger effect = lower value
Method in brief: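 Using 20,000 stage III–V 3D7 gametocytes per well, compounds were incubated 72 h under 37 °C/5% CO2. Viability was then assessed by 24 h alamarBlue reduction, measured fluorometrically at 525/598 nm.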

[11] = qHTS assay for cell viability of HEK293 cells (AID 743288); settings: ATP luminescence (CellTiter-Glo), 18 h; max response: stronger effect = lower value; further: on the % scale 0 is the no-effect control and ±100 the full control effect; nearly all actives have a fitted effect of over 50% in size
Method in brief: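 Parental HEK293 cells, 2,000 per well, preincubated at least 5 h at 37 C, then exposed to compounds in DMSO for 18 h at 37 C. Viability by CellTiter-Glo ATP luminescence after 30 min at room temperature.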

[12] = qHTS assay for cell viability of the p53RE-bla HCT-116 cell line (AID 743292); further: on the % scale 0 is the no-effect control and ±100 the full control effect; nearly all actives have a fitted effect of over 55% in size
Method in brief: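 Luminescent ATP quantitation (CellTiter-Glo) served as the viability read-out; reagent was added after 16 h compound exposure at 37 C and read after 30 min at room temperature. Cells: p53RE-bla HCT-116, 4,000 per well.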

[13] = qHTS for Activators of Parkin Expression: LOPAC Validation Assay (NLuc Reporter) (AID 720572;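 further: 0% = DMSO and 100% = positive control compound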)
Method in brief: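 Parkin promoter-driven FLuc/NLuc neuronal reporter cells; 24 h plating, 7-pt dose response, 24 h at 37 C/5% CO2; FLuc then NanoLuc reagent, 10 min each, luminescence; DMSO/positive control normalized.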

[14] = target: Arylsulfatase A (Homo sapiens) (UniProt P15289); test: qHTS screen for enhancers of Arylsulfatase A (ASA1): LOPAC Validation Assay (AID 720538)
Chain of Arylsulfatase A (Homo sapiens) (P15289 whole entry, looked up): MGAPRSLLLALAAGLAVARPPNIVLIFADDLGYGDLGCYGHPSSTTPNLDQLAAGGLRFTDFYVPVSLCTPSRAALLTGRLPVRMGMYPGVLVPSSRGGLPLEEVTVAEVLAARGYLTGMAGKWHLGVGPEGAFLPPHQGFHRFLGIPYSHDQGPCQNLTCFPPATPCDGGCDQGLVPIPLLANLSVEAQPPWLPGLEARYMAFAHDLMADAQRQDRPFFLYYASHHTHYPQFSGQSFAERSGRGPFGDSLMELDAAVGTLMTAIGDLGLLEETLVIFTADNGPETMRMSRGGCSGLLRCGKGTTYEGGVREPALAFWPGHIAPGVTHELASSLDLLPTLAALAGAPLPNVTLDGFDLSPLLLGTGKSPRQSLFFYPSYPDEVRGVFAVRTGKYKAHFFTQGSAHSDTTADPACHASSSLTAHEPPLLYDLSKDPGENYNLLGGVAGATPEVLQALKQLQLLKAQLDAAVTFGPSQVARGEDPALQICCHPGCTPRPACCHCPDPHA
Method in brief: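 SV40-transformed fibroblasts from an MLD patient (ASA-I179S) were treated with compound for 48 h at 37 C. They were then lysed with 0.5 mM pNCS substrate (final) for 14 h at room temperature and stopped with NaOH; signal read by fluorescence (Ex 525/Em 598 nm), with increase denoting enhanced activity.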

COc1ccc2c(c1)c(CC(=O)O)c(C)n2C(=O)c1ccc(Cl)cc1
inactive: max response [1] 11.2% and 10.8% | outcome [2] | Potency [3] | outcome [4] | Potency [5] | max response [6] 1.73% and -1.81% | Potency [7] | Potency [8] | Potency [9] | max response [10] 2.39% and 17.2% | max response [11] 11.9% and -6.39% | Potency [12]

O=C(c1ccc(OCCN2CCCCC2)cc1)c1c(-c2ccc(O)cc2)sc2cc(O)ccc12
inactive: max response [1] -6.34% | outcome [2] | outcome [13] | Potency [3] | outcome [4] | Potency [7] | Potency [8] | Potency [9]

Nc1nnc(-c2cccc(Cl)c2Cl)c(N)n1
inactive: Potency [14] | outcome [2] | outcome [13] | Potency [3] | Potency [7] | Potency [8] | Potency [9] | max response [10] 5.45% and 12.4%

COc1cc2nc(N(C)CCCNC(=O)C3CCCO3)nc(N)c2cc1OC (stereo not given)
inactive: outcome [2] | outcome [13] | Potency [3] | Potency [7] | Potency [8] | Potency [9] | max response [10] 19.8% and 12.7%

Fc1ccc([C@@H]2CCNC[C@H]2COc2ccc3c(c2)OCO3)cc1
active: Potency [10] 12.6 µM and 1.12 µM
inactive: Potency [14] | outcome [2] | outcome [13] | Potency [3] | Potency [7] | Potency [8] | Potency [9]

CN1CCC(=C2c3ccccc3C=Cc3ccccc32)CC1
inactive: Potency [14] | outcome [2] | outcome [13] | Potency [3] | Potency [7] | Potency [8] | Potency [9]

NCCCCCC(=O)O
inactive: Potency [14] | outcome [2] | outcome [13] | Potency [3] | Potency [7] | Potency [8] | Potency [9] | max response [10] -0.169% and -6.11%

NC(=O)OCC(COC(N)=O)c1ccccc1
inactive: Potency [14] | outcome [2] | outcome [13] | Potency [3] | Potency [7] | Potency [8] | Potency [9] | max response [10] 0.706% and 21.3%

CC(CCc1ccc(O)cc1)NCCc1ccc(O)c(O)c1 (stereo not given)
inactive: Potency [14] | outcome [2] | outcome [13] | Potency [3] | Potency [7] | Potency [8] | Potency [9] | max response [10] 27.1%

CN1CCN(CCCN2c3ccccc3Sc3ccc(Cl)cc32)CC1
inactive: outcome [2] | outcome [13] | Potency [3] | Potency [7] | Potency [8] | Potency [9]
